Targets with a hit are over-represented here; the source holds about 8,800 in all. About 0.5% of all pairs of compound and target were hits. A number with no mark means an inactive call.
Assays:
Assay in all cases: log2 fold change, soluble protein after heating vs DMSO (PISA); higher = thermal stabilisation; K562 lysate, 10 uM; active = over 0.2 and 3.5 SD of the protein, either way, in both replicates (recomputed)
ibrutinib = compound: C=CC(=O)N1CCC[C@@H](n2nc(-c3ccc(Oc4ccccc4)cc3)c3c(N)ncnc32)C1 [ibrutinib]
Summary of the method: (§1)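 Values give the log-two fold change in thermal stability against solvent controls, from duplicates. Crude K562 extract at 1 mg/mL protein, made by dounce homogenisation in PBS pH 7.4 with 1 mM MgCl2, was treated with 10 μM compound for 30 min. After 3 min heating across 48°C-58°C, aliquots were pooled, adjusted to 0.5% NP-40 at 4°C and centrifuged at 21,000xg for 90 min. The supernatant was measured by TMTpro 16plex LC-MS/MS with channel sums equalised.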

ralimetinib = compound: CC(C)(C)Cn1c(N)nc2ccc(-c3[nH]c(C(C)(C)C)nc3-c3ccc(F)cc3)nc21 [ralimetinib]
Summary of the method: as §1

[1] = compound: CC(C)(O)CC(=O)NCCn1ccc2ncnc(Nc3ccc(Oc4cccc(C(F)(F)F)c4)c(Cl)c3)c21
Summary of the method: as §1

[2] = compound: CC(C)C1=C2N=C(C=C(N2N=C1)NCC3=CC=CC=C3)NCCCCCCN
Summary of the method: as §1

[3] = compound: CC1=C(C(CC(=O)N1)C2=CC=C(C=C2)C(F)(F)F)C(=O)NC3=C(C=C4C(=C3)C=NN4)F
Summary of the method: as §1

[4] = compound: CC1=C(C2=C(C=C1)C(=O)C3=CC=CC=C3N2CCCN)C
Summary of the method: as §1

[5] = compound: CC1=C(C=C(C=C1)NC(=O)C2=CC(=CC=C2)C(C)(C)C#N)NC3=CC4=C(C=C3)N=CN(C4=O)C
Summary of the method: as §1

[6] = compound: CC1=C(C=C(C=C1)NC(=O)C2=CC(=CC=C2)N(C)C)NC(=O)C3=CC=C(C=C3)O
Summary of the method: as §1

vemurafenib = compound: CCCS(=O)(=O)Nc1ccc(F)c(C(=O)c2c[nH]c3ncc(-c4ccc(Cl)cc4)cc23)c1F [vemurafenib]
Summary of the method: as §1

barasertib = compound: CCN(CCCOc1ccc2c(Nc3cc(CC(=O)Nc4cccc(F)c4)[nH]n3)ncnc2c1)CCOP(=O)(O)O [barasertib]
Summary of the method: as §1

[7] = compound: CC[C@@H]1C(=O)N(C)c2cnc(Nc3ccc(C(=O)NC4CCN(C)CC4)cc3OC)nc2N1C1CCCC1
Summary of the method: as §1

[8] = compound: CCn1c(C(=O)N(C2CC2)C2CC2)cc2c3c(ncn3C)c(Nc3cc(C)n(C)n3)nc21
Summary of the method: as §1

[9] = compound: CCn1cc(-c2ccnc3[nH]c(-c4cccc(CN(C)C)c4)cc23)c(-c2ccc(NC(=O)N(C)C)cc2)n1
Summary of the method: as §1

[10] = compound: CN1CCC(CNc2ccc3ncc(-c4cccc(OC(F)(F)F)c4)n3n2)CC1
Summary of the method: as §1

saracatinib = compound: CN1CCN(CCOc2cc(OC3CCOCC3)c3c(Nc4c(Cl)ccc5c4OCO5)ncnc3c2)CC1 [saracatinib]
Summary of the method: as §1

sotrastaurin = compound: CN1CCN(c2nc(C3=C(c4c[nH]c5ccccc45)C(=O)NC3=O)c3ccccc3n2)CC1 [sotrastaurin]
Summary of the method: as §1

[11] = compound: CC(=O)c1cnc2ccc(-c3cc(Cl)c(O)c(Cl)c3)nc2c1N[C@H]1CC[C@H](CN(C)C)CC1
Summary of the method: as §1

[12] = compound: CC1=CC=C(C=C1)SC2=C3C=C(SC3=CN=C2)C(=O)N
Summary of the method: as §1

[13] = compound: CCCS(=O)(=O)Nc1ccc(F)c(C(=O)c2c[nH]c3ncc(Cl)cc23)c1F
Summary of the method: as §1

volasertib = compound: CC[C@@H]1C(=O)N(C)c2cnc(Nc3ccc(C(=O)N[C@H]4CC[C@H](N5CCN(CC6CC6)CC5)CC4)cc3OC)nc2N1C(C)C [volasertib]
Summary of the method: as §1

Target: TK1 (UniProt K7ERV3)
- log2 fold change (ibrutinib): 0.175
- log2 fold change (ralimetinib): -0.018
- log2 fold change [1]: -0.061
- log2 fold change [2]: -0.114
- log2 fold change [3]: -0.013
- log2 fold change [4]: -0.023
- log2 fold change [5]: 0.032
- log2 fold change [6]: -0.028
- log2 fold change (vemurafenib): -0.001
- log2 fold change (barasertib): 0.072
- log2 fold change [7]: -0.105
- log2 fold change [8]: 0.049
- log2 fold change [9]: -0.102
- log2 fold change [10]: 0.068
- log2 fold change (saracatinib): 0.089
- log2 fold change (sotrastaurin): -0.147

Target: TFPI (UniProt P10646)
Chain of UniProt P10646 (P10646 whole entry, looked up): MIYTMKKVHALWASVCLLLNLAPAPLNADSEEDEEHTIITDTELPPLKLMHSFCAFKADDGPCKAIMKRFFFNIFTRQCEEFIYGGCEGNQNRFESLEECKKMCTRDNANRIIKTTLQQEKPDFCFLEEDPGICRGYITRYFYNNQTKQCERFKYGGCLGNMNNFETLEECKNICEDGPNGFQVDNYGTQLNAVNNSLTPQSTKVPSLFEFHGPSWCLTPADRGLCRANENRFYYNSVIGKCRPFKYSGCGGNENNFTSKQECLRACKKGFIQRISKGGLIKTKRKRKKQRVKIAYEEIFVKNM
- log2 fold change (ibrutinib): 0.024
- log2 fold change [11]: 0.035
- log2 fold change (ralimetinib): 0.046
- log2 fold change [1]: -0.003
- log2 fold change [2]: -0.011
- log2 fold change [3]: -0.042
- log2 fold change [5]: 0.021
- log2 fold change [6]: -0.027
- log2 fold change [12]: 0.073
- log2 fold change (vemurafenib): -0.079
- log2 fold change [13]: 0.005
- log2 fold change (barasertib): 0.015
- log2 fold change [7]: -0.019
- log2 fold change (volasertib): 0.016
- log2 fold change [8]: 0.093
- log2 fold change [9]: 0.689 (active)
- log2 fold change [10]: -0.321
- log2 fold change (sotrastaurin): 0.167

Target: TFAP4 (UniProt Q01664)
Chain of UniProt Q01664 (Q01664 whole entry, looked up): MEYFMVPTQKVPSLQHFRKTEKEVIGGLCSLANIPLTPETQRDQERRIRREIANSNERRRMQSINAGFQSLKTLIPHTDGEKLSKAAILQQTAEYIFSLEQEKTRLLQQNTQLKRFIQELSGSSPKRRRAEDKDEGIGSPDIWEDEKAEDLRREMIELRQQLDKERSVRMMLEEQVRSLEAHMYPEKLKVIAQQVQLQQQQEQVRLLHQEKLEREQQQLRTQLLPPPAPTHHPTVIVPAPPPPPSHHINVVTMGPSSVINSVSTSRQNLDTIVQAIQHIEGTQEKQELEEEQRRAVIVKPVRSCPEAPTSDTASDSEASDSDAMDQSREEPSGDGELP
- log2 fold change (ibrutinib): 0.057
- log2 fold change [11]: 0.141
- log2 fold change (ralimetinib): 0.004
- log2 fold change [1]: -0.26
- log2 fold change [2]: -0.109
- log2 fold change [3]: 0.046
- log2 fold change [5]: 0.058
- log2 fold change [6]: 0.038
- log2 fold change [12]: 0.07
- log2 fold change (vemurafenib): 0.105
- log2 fold change [13]: 0.021
- log2 fold change (barasertib): 0.072
- log2 fold change [7]: 0.131
- log2 fold change (volasertib): -0.112
- log2 fold change [8]: 0.129
- log2 fold change [9]: 0.597
- log2 fold change [10]: -0.189
- log2 fold change (sotrastaurin): 0.007

Target: TUBB6 (UniProt K7ES63)
- log2 fold change (ibrutinib): -0.005
- log2 fold change [11]: 0.076
- log2 fold change (ralimetinib): 0.094
- log2 fold change [1]: -0.07
- log2 fold change [2]: 0.132
- log2 fold change [3]: -0.061
- log2 fold change [5]: -0.005
- log2 fold change [6]: 0.027
- log2 fold change [12]: -0.098
- log2 fold change (vemurafenib): 0.072
- log2 fold change [13]: -0.027
- log2 fold change (barasertib): -0.012
- log2 fold change [7]: -0.096
- log2 fold change (volasertib): -0.064
- log2 fold change [8]: 0.018
- log2 fold change [9]: -0.06
- log2 fold change [10]: 0.23
- log2 fold change (sotrastaurin): 0.036

Target: TJP1 isoform 2 (UniProt Q07157)
Chain of UniProt Q07157 (Q07157 whole entry, looked up): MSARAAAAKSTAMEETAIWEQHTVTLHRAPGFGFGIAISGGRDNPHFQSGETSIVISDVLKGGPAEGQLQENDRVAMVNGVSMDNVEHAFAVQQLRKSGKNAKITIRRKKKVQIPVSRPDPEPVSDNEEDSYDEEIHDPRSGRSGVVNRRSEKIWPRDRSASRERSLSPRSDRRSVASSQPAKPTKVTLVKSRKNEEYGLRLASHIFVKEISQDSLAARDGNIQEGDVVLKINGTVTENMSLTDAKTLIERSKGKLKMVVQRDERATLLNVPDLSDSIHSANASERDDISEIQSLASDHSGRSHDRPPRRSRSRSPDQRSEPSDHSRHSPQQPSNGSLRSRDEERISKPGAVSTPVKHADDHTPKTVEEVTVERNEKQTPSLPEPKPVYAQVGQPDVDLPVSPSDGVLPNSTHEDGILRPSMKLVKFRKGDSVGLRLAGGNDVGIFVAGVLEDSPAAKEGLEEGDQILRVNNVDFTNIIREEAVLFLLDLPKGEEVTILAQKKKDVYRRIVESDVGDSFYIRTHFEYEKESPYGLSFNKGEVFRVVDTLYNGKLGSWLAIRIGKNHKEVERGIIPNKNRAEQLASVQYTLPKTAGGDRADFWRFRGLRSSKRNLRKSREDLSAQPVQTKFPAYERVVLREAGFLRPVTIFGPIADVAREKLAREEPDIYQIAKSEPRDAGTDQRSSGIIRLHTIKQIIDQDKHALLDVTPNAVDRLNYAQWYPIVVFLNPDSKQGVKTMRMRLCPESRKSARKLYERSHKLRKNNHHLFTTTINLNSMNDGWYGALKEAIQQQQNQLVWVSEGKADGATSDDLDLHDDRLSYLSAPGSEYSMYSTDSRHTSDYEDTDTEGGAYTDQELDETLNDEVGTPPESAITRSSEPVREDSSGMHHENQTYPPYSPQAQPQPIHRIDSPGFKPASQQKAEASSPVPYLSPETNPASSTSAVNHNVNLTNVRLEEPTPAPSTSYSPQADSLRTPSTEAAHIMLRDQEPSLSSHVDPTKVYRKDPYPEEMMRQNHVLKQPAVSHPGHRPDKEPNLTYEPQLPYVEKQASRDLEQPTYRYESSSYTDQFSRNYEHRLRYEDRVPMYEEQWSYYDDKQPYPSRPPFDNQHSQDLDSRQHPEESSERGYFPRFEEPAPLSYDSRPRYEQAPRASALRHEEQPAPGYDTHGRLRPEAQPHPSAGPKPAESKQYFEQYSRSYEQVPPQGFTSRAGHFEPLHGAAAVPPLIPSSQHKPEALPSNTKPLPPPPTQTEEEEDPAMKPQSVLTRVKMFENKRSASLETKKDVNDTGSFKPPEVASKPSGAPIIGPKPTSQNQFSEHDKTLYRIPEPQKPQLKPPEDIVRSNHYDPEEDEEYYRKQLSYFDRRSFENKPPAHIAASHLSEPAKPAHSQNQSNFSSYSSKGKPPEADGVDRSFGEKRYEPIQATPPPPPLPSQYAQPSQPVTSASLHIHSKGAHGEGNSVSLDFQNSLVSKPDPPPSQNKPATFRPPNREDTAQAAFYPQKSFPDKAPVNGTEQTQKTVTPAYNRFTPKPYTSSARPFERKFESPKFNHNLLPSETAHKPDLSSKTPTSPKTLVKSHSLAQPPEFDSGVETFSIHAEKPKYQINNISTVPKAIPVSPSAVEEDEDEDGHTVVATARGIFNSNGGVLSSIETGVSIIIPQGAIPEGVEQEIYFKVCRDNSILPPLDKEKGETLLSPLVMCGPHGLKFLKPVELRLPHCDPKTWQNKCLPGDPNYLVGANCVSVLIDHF
- log2 fold change (ibrutinib): 0.019
- log2 fold change [11]: -0.001
- log2 fold change (ralimetinib): -0.007
- log2 fold change [1]: -0.041
- log2 fold change [2]: 0.036
- log2 fold change [3]: 0.002
- log2 fold change [4]: -0.025
- log2 fold change [5]: 0.015
- log2 fold change [6]: 0.016
- log2 fold change [12]: -0.014
- log2 fold change (vemurafenib): 0.023
- log2 fold change [13]: 0
- log2 fold change (barasertib): -0.003
- log2 fold change [7]: 0.064
- log2 fold change (volasertib): -0.01
- log2 fold change [8]: -0.045
- log2 fold change [9]: -0.046
- log2 fold change [10]: 0.057
- log2 fold change (saracatinib): 0.014
- log2 fold change (sotrastaurin): 0.014

Target: TLE3 isoform 5 (UniProt Q04726)
Chain of UniProt Q04726 (Q04726 whole entry, looked up): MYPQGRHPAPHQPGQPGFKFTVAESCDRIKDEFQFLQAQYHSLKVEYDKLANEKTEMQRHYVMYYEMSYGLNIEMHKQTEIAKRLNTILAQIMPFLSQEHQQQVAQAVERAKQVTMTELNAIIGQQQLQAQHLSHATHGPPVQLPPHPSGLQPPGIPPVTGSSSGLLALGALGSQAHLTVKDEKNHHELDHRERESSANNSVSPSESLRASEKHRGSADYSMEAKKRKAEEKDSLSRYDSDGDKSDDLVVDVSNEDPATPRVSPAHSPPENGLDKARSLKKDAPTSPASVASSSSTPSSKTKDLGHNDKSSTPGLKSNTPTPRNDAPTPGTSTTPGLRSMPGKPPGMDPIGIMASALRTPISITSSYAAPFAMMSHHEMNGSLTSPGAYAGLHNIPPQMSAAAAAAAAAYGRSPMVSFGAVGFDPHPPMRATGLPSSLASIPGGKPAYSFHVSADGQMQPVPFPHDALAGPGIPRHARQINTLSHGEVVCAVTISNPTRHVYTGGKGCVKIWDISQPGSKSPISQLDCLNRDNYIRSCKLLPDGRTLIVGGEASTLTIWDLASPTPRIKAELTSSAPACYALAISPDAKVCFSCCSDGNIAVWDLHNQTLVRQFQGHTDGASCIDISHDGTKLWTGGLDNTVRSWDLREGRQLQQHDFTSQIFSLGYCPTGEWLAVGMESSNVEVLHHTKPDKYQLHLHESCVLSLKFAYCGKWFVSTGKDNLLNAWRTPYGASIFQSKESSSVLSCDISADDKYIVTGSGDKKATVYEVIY
- log2 fold change (ibrutinib): 0.045
- log2 fold change [11]: -0.022
- log2 fold change (ralimetinib): -0.027
- log2 fold change [1]: -0.077
- log2 fold change [2]: -0.061
- log2 fold change [3]: 0.138
- log2 fold change [4]: -0.053
- log2 fold change [5]: 0.093
- log2 fold change [6]: 0.018
- log2 fold change [12]: -0.035
- log2 fold change [13]: 0.037
- log2 fold change (barasertib): -0.176
- log2 fold change [7]: 0.026
- log2 fold change (volasertib): -0.025
- log2 fold change [8]: 0.034
- log2 fold change [9]: 0.101
- log2 fold change [10]: 0.178
- log2 fold change (saracatinib): 0.049
- log2 fold change (sotrastaurin): 0.015

Target: UBXN2B (UniProt Q14CS0)
Chain of UniProt Q14CS0 (Q14CS0 whole entry, looked up): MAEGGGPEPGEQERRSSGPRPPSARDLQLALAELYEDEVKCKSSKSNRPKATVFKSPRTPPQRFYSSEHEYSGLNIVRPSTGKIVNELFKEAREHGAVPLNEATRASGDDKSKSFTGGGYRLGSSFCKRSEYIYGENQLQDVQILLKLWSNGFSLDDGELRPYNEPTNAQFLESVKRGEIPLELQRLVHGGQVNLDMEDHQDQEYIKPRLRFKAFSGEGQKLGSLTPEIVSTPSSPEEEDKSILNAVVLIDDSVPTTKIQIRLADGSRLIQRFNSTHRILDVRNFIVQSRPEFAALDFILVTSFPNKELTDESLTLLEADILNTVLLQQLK
- log2 fold change (ibrutinib): 0.108
- log2 fold change [11]: 0.19
- log2 fold change (ralimetinib): 0.087
- log2 fold change [1]: -0.075
- log2 fold change [2]: 0.002
- log2 fold change [3]: -0.189
- log2 fold change [4]: -0.192
- log2 fold change [6]: 0.022
- log2 fold change [12]: -0.011
- log2 fold change (vemurafenib): 0.148
- log2 fold change [13]: 0.049
- log2 fold change (barasertib): 0.147
- log2 fold change [7]: 0.065
- log2 fold change (volasertib): -0.066
- log2 fold change [8]: -0.035
- log2 fold change [9]: -0.142
- log2 fold change [10]: 0.074
- log2 fold change (saracatinib): -0.068

Target: TCF20 (UniProt Q9UGU0)
- log2 fold change (ibrutinib): -0.025
- log2 fold change [11]: 0.128
- log2 fold change [2]: -0.317
- log2 fold change [4]: -0.212
- log2 fold change [5]: -0.004
- log2 fold change [12]: -0.166
- log2 fold change [13]: -0.106
- log2 fold change (barasertib): 0.084
- log2 fold change (volasertib): 0.006
- log2 fold change [9]: -0.02
- log2 fold change [10]: -0.031
- log2 fold change (saracatinib): 0.038
- log2 fold change (sotrastaurin): 0.086

Target: TXNIP (UniProt Q9H3M7)
Chain of UniProt Q9H3M7 (Q9H3M7 whole entry, looked up): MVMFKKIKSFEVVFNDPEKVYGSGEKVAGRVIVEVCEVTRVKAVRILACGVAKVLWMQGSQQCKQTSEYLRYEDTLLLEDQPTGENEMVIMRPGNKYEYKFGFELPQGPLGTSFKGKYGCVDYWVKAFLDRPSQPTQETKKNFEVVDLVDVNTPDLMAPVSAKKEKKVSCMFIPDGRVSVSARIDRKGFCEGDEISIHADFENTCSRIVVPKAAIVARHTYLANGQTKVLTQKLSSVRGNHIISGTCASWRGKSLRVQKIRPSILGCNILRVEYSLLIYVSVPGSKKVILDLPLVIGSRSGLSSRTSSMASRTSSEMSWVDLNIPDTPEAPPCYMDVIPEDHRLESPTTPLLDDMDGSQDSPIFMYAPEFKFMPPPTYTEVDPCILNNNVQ
- log2 fold change (ibrutinib): -0.009
- log2 fold change (ralimetinib): 0.007
- log2 fold change [1]: -0.02
- log2 fold change [2]: -0.053
- log2 fold change [3]: 0.011
- log2 fold change [4]: -0.036
- log2 fold change [5]: 0.037
- log2 fold change [6]: 0.016
- log2 fold change (vemurafenib): 0.008
- log2 fold change (barasertib): -0.005
- log2 fold change [7]: -0.006
- log2 fold change [8]: 0.016
- log2 fold change [9]: 0.209
- log2 fold change [10]: -0.11
- log2 fold change (saracatinib): -0.07
- log2 fold change (sotrastaurin): 0.016

Reference: the supplement of paper PMC10849652
